This passage reports binding signal results from PMC7862700, “An all-to-all approach to the identification of sequence-specific readers for epigenetic DNA modifications on cytosine”.

Assay in all cases: DAPPL (digital affinity profiling via proximity ligation, sequencing); 10 mM Tris-HCl pH 7.5, 50 mM NaCl, 1 mM DTT, 4% glycerol, room temperature, 30 min; GST-TFs on glutathione beads, 16-mer random dsDNA library, 0.1% formaldehyde crosslink after washing; high values mean tight binding
What all share (conditions): protein: recombinant; tags: N-terminal GST; dsDNA, one strand shown

The target in one test is T1, FLI1 (Homo sapiens, UniProt Q01543 1-452).
T1 sequence: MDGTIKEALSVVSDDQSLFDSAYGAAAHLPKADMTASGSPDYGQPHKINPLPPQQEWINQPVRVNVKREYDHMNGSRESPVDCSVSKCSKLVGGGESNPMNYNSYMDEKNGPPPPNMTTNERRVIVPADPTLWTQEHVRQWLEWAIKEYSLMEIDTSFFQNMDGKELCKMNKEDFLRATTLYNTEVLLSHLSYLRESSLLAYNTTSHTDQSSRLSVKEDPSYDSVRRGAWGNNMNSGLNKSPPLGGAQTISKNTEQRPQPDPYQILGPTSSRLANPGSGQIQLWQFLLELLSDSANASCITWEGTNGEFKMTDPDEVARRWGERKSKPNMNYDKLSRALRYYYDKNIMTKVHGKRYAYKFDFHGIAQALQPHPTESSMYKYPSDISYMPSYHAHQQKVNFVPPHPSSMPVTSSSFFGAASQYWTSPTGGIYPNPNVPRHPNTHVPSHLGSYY
In a few lines: (§1)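 Each value of binding signal is a hexamer's read frequency for a factor divided by the same hexamer's frequency in the tag-only sample. Barcoded, bead-captured GST fusions of human transcription factors made in yeast were pooled with that sample and incubated with 200 nmole of a random double-stranded 16-mer DNA library in Tris/NaCl/DTT/glycerol buffer at room temperature for 30 min. Washing, 0.1% formaldehyde crosslinking, proximity ligation, PCR and Illumina NextSeq500 sequencing followed.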

In the next test the target is T2, EHF (Homo sapiens, UniProt Q9NZC4 1-300).
T2 sequence: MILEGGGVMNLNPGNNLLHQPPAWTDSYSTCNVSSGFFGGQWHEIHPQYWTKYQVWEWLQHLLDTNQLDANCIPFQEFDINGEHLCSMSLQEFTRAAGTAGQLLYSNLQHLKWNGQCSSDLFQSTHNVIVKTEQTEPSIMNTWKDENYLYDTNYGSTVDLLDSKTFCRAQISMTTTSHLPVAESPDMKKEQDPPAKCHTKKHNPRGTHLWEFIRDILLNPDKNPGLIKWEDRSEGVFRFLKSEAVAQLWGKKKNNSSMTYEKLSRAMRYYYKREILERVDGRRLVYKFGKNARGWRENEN
In a few lines:
as §1

Another test addresses SPI1 (Homo sapiens, UniProt P17947 1-270). In a few lines: as §1
A further test deals with T3, ELK3 (Homo sapiens, UniProt P41970 1-407).
T3 sequence: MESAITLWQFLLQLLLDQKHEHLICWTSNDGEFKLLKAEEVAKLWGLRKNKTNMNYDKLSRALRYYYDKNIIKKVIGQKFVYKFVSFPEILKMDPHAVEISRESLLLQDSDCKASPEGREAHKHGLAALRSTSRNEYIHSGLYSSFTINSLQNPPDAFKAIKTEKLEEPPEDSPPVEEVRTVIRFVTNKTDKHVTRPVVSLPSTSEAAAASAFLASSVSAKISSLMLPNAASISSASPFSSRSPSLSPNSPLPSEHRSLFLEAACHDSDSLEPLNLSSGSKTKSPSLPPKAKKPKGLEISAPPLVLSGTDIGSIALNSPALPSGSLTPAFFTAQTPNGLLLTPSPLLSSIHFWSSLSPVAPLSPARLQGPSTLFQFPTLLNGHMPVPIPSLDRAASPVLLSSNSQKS
An outline of the steps:
as §1

The target in another test is T4, FEV (Homo sapiens, UniProt Q99581 1-238).
T4 sequence: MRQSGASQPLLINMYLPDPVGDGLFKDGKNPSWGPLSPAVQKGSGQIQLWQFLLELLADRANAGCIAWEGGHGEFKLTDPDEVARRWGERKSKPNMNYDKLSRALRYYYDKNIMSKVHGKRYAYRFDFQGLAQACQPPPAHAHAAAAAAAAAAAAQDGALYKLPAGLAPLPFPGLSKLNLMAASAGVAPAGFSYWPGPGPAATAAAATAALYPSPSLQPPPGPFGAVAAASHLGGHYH
In a few lines: as §1

Another test has as its target T5, SPIC (Homo sapiens, UniProt Q8N5J4 1-248).
T5 sequence: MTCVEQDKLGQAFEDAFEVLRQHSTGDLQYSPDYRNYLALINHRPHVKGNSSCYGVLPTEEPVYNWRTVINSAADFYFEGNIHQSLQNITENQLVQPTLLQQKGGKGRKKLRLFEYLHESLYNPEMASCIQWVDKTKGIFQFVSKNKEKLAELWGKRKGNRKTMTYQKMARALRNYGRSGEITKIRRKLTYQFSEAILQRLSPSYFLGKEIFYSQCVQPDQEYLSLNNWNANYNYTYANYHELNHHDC
In a few lines: as §1

Another test deals with T6, ELK4 (Homo sapiens, UniProt P28324-2 1-405).
T6 sequence: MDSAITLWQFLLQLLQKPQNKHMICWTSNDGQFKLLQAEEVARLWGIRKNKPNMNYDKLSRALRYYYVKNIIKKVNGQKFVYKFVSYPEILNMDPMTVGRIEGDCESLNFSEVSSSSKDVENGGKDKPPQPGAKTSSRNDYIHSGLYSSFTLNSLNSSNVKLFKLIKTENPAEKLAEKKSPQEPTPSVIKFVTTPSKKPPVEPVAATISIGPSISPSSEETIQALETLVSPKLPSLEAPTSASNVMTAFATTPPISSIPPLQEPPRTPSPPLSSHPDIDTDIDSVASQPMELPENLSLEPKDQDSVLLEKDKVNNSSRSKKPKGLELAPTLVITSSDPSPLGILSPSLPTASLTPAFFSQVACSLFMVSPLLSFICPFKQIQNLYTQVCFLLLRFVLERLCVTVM
An outline of the steps:
as §1

The next test concerns the target T7, ETV2 (Homo sapiens, UniProt O00321 1-342).
T7 sequence: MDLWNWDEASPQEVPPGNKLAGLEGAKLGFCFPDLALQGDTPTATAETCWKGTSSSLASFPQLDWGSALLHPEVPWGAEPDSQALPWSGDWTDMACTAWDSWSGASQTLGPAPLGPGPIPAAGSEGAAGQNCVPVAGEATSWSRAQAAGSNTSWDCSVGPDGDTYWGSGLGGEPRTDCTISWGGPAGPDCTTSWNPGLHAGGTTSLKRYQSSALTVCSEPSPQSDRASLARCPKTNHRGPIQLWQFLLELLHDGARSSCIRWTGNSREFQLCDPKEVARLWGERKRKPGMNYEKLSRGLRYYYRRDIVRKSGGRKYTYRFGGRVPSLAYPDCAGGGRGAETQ
In a few lines:
as §1

The target in the next test is T8, ETV3 (Homo sapiens, UniProt P41162-2 1-143).
T8 sequence: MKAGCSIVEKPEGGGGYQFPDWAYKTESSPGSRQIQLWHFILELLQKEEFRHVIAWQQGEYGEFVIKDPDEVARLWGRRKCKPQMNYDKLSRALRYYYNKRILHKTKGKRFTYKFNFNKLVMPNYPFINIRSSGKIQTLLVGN
An outline of the steps: as §1

The target of a further test is ETV6 (Homo sapiens, UniProt P41212 1-452). In a few lines: as §1
ETV6, sequence (P41212 whole entry): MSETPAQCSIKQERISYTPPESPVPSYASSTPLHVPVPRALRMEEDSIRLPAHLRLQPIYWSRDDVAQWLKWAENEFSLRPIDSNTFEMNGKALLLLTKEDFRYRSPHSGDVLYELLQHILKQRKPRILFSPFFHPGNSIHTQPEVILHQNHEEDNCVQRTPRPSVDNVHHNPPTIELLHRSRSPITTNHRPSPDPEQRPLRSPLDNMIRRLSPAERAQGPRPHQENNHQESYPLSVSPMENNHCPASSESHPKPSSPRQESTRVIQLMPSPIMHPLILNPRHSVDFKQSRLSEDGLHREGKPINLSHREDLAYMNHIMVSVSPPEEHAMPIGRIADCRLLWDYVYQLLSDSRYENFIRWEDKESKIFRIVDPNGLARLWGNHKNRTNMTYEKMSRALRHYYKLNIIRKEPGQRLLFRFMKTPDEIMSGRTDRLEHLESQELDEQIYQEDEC

As to GTGGCA, the binding signal with FLI1 was 1.05 fold enrichment (6-mer frequency, TF over GST control); in the test with EHF, 1.03 fold enrichment (6-mer frequency, TF over GST control); with SPI1, 1.04 fold enrichment (6-mer frequency, TF over GST control); in the test with ELK3 it was 1.04 fold enrichment (6-mer frequency, TF over GST control); with FEV, 1.09 fold enrichment (6-mer frequency, TF over GST control); with SPIC, 1.04 fold enrichment (6-mer frequency, TF over GST control). The binding signal with ELK4 is 1.04 fold enrichment (6-mer frequency, TF over GST control); in the test with ETV2, 1.07 fold enrichment (6-mer frequency, TF over GST control); with ETV3, 1 fold enrichment (6-mer frequency, TF over GST control); with ETV6 it was 1.05 fold enrichment (6-mer frequency, TF over GST control).
